From ChEMBL document CHEMBL3988442, “University of Dundee, Small-Polar-MMV Screening Library” (2021)
Screen size: about 48,000 compounds; about 13,000 (27%) showed an effect of 50% or more. The list shows a part of the results.

The compounds below were run on Wolbachia pipientis (assay: Anti-Wolbachia Cell-Based Screen). Conditions: 5 µM.
Assay type: functional
Parameters: scale not given: in the data most compounds retested in dose-response had high values

First: CN1CC(c2ccccc2)CC12CCN(C(=O)c1c(Cl)cnn1C)CC2 (stereo not given)
Second: CC(C)n1ccnc1C1CCN(C(=O)c2ccccc2N(C)C)CC1
The “Percent Effect” value of the first is higher: 11% for the first, -47.93% for the second.

Going from `CC1CCN(C)c2ccccc2N1C(=O)c1ccnc(-n2cncn2)c1` (stereo not given) to `Cn1cnc2c1CCN(CC(=O)N(Cc1ccccc1F)C1CC1)C2`, the “Percent Effect” value rises from -2.842% to -0.08141%.

Going from `Cc1ccccc1C(C(=O)NCc1nc(-c2ncccn2)no1)N(C)C` (stereo not given) to `Cc1cccnc1[C@H](C)Nc1nc(-c2cccnc2)nc2c1CNC2`, the “Percent Effect” value falls from -2.983% to -9.004%.

Going from `CCOc1ccc(CC(CNC(=O)c2ccco2)C(N)=O)cc1` (stereo not given) to `COc1cccc(CC(=O)NCC(Cc2ccc(F)cc2)C(N)=O)c1` (stereo not given), the “Percent Effect” value rises from -3.482% to 112.8%.

First: COc1cccc(COCC(=O)NC(C(N)=O)c2ccccc2F)c1 (stereo not given)
Second: COc1ccc(OC)c(C(=O)N(C)Cc2nnc3ccccn23)c1
The “Percent Effect” value of the first is lower: 9.878% for the first, 126.3% for the second.

Compared with `COc1ccc(C(=O)N(C)Cc2cccc(C#N)c2)c(OC)c1OC`, `COc1ccc(C(=O)N(C)Cc2nnc3ccccn23)c(OC)c1OC` is higher in “Percent Effect” value: 5.74% for the first, 155.5% for the second.

First: CN(Cc1nnc2ccccn12)C(=O)CCC1CCCC1
Second: CN(Cc1nnc2ccccn12)C(=O)CC1CCCCC1
The “Percent Effect” value of the first is higher: -7.535% for the first, -9.634% for the second.

Compared with `COc1ccc(C(=O)N(C)Cc2nnc3ccccn23)c(OC)c1`, `COc1ccccc1C(=O)N(C)Cc1nnc2ccccn12` is higher in “Percent Effect” value: -6.181% for the first, 155.2% for the second.

Compared with `COc1cccc(C(=O)N(C)Cc2ncc(C)c(OC)c2C)c1OC`, `Cc1ccc(C)c(CN(C)Cc2nnc3ccccn23)c1` is lower in “Percent Effect” value: -3.642% for the first, -4.756% for the second.

Compared with `CCc1ccc(C2COCCN2C(=O)NCc2cccc(C#N)c2)o1` (stereo not given), `Cc1cc(NC(=O)N2CCC[C@@H]2CO)nn1-c1cccc(Cl)c1` is higher in “Percent Effect” value: -15.12% for the first, -10.34% for the second.

First: Cn1cccc1-c1cc(C(=O)N2CCCC2c2ccc(C(N)=O)s2)[nH]n1 (stereo not given)
Second: O=C(Nc1cc(-c2ccncc2)no1)C1CCC1
The “Percent Effect” value of the first is higher: -10.74% for the first, -23.1% for the second.

First: CC(C)CN1CCOC[C@H](Oc2ccc(S(C)(=O)=O)cc2)C1
Second: CC(C)(C)c1ccc(-c2n[nH]c3c2CN(CC2CCOC2)CC3)cc1 (stereo not given)
The “Percent Effect” value of the first is lower: 2.76% for the first, 5.17% for the second.

Going from `Cc1cc(C(=O)NCc2ccnc(N3CCN(C)CC3)c2)c(C)s1` to `Cc1nccc(NCc2cncc3c2CCN(CCN(C)C)C3)n1`, the “Percent Effect” value rises from 0.2044% to 100%.

Going from `O=C1CCCCN1CSc1nnnn1-c1ccc(Cl)cc1` to `CCSC1=Nc2c(cnn2-c2ccc(Cl)cc2)C2=NCCCN12`, the “Percent Effect” value rises from -1.778% to 119%.

First: CSC1=Nc2c(cnn2-c2ccc(C)cc2)C2=NCCCN12
Second: CSC1=Nc2c(cnn2-c2ccc(Cl)cc2)C2=NCCCN12
The “Percent Effect” value of the first is higher: 111.5% for the first, 101% for the second.

Going from `CSC1=Nc2c(cnn2-c2ccccc2)C2=NCCCN12` to `CSC1=Nc2c(cnn2-c2cccc(Cl)c2)C2=NCCCN12`, the “Percent Effect” value falls from 110.4% to 101.8%.

Compared with `CC(C)OCCOCc1cccc(NC(=O)NCCn2ccnc2)c1`, `Cc1ccccc1[C@@H]1CN(CCOCCO)C[C@H]1C(=O)O` is lower in “Percent Effect” value: 1.646% for the first, -28.11% for the second.

Going from `O=C(CCc1cc2n(n1)CCN(Cc1ncc[nH]1)C2)N1CCCC1` to `Cc1nccc(NCc2cncc3c2CCN(CC2CC2)C3)n1.Cl.Cl`, the “Percent Effect” value rises from 6.822% to 94.72%.

Compared with `Cc1cc(N[C@H]2CCCC[C@@H]2O)n2nccc2n1`, `Cc1nccc(NCc2cncc3c2CCN(CC2CCOC2)C3)n1.Cl.Cl` (stereo not given) is higher in “Percent Effect” value: -46.39% for the first, 113.7% for the second.

First: Cc1nc(Cn2cncc(Br)c2=O)no1
Second: Cc1cc(CN2CCc3c(CNc4ncccn4)cncc3C2)oc1C.Cl.Cl
The “Percent Effect” value of the first is lower: 4.078% for the first, 20.89% for the second.

First: CNC(=O)c1sccc1S(=O)(=O)NC
Second: Cn1ccc(NC(=O)CN2C[C@H]3CC[C@@H]2CN(S(C)(=O)=O)C3)n1
The “Percent Effect” value of the first is lower: -5.377% for the first, 4.015% for the second.

Compared with `COc1cccc2c1OCCCN(c1nc(N)nc3c1CCNC3)C2`, `Cc1ccc(NCc2cncc3c2CCN(C(=O)C2CC=CC2)C3)nn1.Cl` is higher in “Percent Effect” value: -2.498% for the first, 36.84% for the second.

Going from `Cc1ccc(NCc2cncc3c2CCN(Cc2ccccn2)C3)nn1.Cl.Cl` to `Cl.Cl.Cl.c1cnc(NCc2cncc3c2CCN(Cc2cccnc2)C3)nc1`, the “Percent Effect” value falls from 108.9% to 11.16%.

First: Cl.Cl.c1cnc(NCc2cncc3c2CCN(Cc2ccsc2)C3)nc1
Second: Cl.Cl.c1csc(CN2CCc3c(CNc4nncs4)cncc3C2)c1
The “Percent Effect” value of the first is lower: 10.62% for the first, 13.01% for the second.

First: O=C(NCCn1cccc1)C1CCCOC1 (stereo not given)
Second: CCC(Cn1ccc2[nH]c(=O)c(C#N)cc2c1=O)OC (stereo not given)
The “Percent Effect” value of the first is higher: 1.95% for the first, -23.91% for the second.
